In PubChem BioAssay (NCATS):
A number with no mark means an inactive call. Inconclusive results are not listed. The source made the active and inactive calls. Unless noted, calls come from the whole dose curve; as a rule, active = well fitted curve in either direction with a large enough effect (not every such curve was filed as active); inconclusive = small, poorly fitted or top-dose-only effect, or another doubt; inactive = flat fitted curve, though single readings scatter.

Biological target: Lysosomal acid glucosylceramidase (Homo sapiens) (UniProt P04062)
Experiment: Glucocerebrosidase-p2 (AID 348; in the data active = potency below about 10 µM; note: potency is the fitted concentration of half-maximal effect)
Conditions: purified GBA, blue fluorogenic substrate, 40 min
How it was run: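 Compounds titrated from 0.6 nM upwards against 0.2 nM enzyme in pH 5.9 citric acid/KH2PO4, taurocholate, tween-20; blue fluorogenic substrate 80 uM, 40 min room temperature, stopped and read Ex 365/Em 440 for AC50.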

Chain of Lysosomal acid glucosylceramidase (Homo sapiens) (P04062 whole entry, looked up): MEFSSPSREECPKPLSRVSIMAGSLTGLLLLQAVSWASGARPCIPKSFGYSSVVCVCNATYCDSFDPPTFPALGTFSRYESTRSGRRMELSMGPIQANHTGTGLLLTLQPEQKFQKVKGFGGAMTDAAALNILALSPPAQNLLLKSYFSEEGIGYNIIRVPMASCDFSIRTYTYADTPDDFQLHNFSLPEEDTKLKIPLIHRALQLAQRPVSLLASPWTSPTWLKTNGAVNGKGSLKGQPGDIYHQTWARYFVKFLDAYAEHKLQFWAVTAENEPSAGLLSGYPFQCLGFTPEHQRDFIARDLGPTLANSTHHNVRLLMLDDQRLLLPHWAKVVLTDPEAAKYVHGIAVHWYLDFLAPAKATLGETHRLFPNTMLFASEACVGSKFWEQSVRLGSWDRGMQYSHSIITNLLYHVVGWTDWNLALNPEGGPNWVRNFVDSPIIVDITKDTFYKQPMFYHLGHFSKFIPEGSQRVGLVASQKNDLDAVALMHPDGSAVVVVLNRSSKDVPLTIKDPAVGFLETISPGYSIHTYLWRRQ

With `COc1ccc(CNc2cc(-c3cccc(NS(C)(=O)=O)c3)ncn2)c(OC)c1` as the molecule, how does the Potency read?
Its Potency is over 11.4 µM.

For `COc1ccc2[nH]cc(CCNc3cc(-c4ccccc4OC)ncn3)c2c1`, which Potency is on record?
The Potency was over 11.4 µM.

For `Cc1ncc(COP(=O)(O)O)c(C)c1O`, which Potency is on record?
The Potency was over 11.4 µM.

For `Cc1cnc(CNc2ncnc3ccc(-c4ccc(N(C)C)cc4)cc23)cn1`, which Potency is on record?
The Potency was over 11.4 µM.

With `COc1ccc2[nH]cc(CCNc3ncncc3-c3ccc4c(c3)OCO4)c2c1` as the molecule, how does the Potency read?
Its Potency is over 11.4 µM.

For `COCCn1c(=O)c(CCc2ccccc2)nc2cnc(Oc3ccccc3)nc21`, which Potency is on record?
The Potency was over 11.4 µM.

For `COc1ccc2[nH]cc(CCNc3ncncc3-c3ccccc3C)c2c1`, which Potency is on record?
Its Potency is over 11.4 µM.

System: not listed separately
Experiment: AP1 Signaling Pathway (AID 357);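 note: ME-180 reporter cells stimulated with EGF at its EC50 level; % is set by controls: 0 for no effect and ±100 for the full control effect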
Conditions: ME-180 AP-1-bla reporter, EGF-induced, beta-lactamase ratio, 5 h; at 7.69 µM (top of the series) unless noted
How it was run: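 AP-1-bla ME-180 cells, Opti-MEM + 0.5% dialyzed FBS, plated overnight 37 °C. Cpd titration + EC50 EGF, 5 h 37 °C. CCF4 2.5 h RT; ex 405, em 460/530 ratio → %activity, AC50.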

With `COc1ccc2[nH]cc(CCNc3ncncc3-c3cccc(C#N)c3)c2c1` as the molecule, how does the activity change, negative = inhibition read?
The activity change, negative = inhibition was -18.6%.

Which activity change, negative = inhibition does the source give for `COc1ccccc1CNc1nc(-c2ccoc2)nc2ccccc12` here?
The activity change, negative = inhibition was 7.68%.

For `Cc1ncc(COP(=O)(O)O)c(C)c1O`, which activity change, negative = inhibition is on record?
Its activity change, negative = inhibition is 9.96%.

Which activity change, negative = inhibition does the source give for `COc1ccc2[nH]cc(CCNc3ncncc3-c3ccc4c(c3)OCO4)c2c1` here?
Its activity change, negative = inhibition is -27.8%.

With `COCCn1c(=O)c(CCc2ccccc2)nc2cnc(Oc3ccccc3)nc21` as the molecule, how does the activity change, negative = inhibition read?
The activity change, negative = inhibition was -27.4%.

For `COc1ccccc1-c1nc(NC2CC2)c2ccccc2n1`, which activity change, negative = inhibition is on record?
The activity change, negative = inhibition was -2.64%.

For `Cc1ccccc1-c1nc(Nc2ccncc2)c2ccccc2n1`, which activity change, negative = inhibition is on record?
Its activity change, negative = inhibition is -17.3%.

Biological target: Cytochrome P450 1A2 (Homo sapiens) (UniProt P05177)
Experiment: p450-cyp1a2 (AID 410; calls by dose curve; note: potency is the fitted concentration of half-maximal effect;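 for activity change, negative = inhibition: -100% = full effect of reference inhibitor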)
Conditions: recombinant CYP1A2, luciferin-ME demethylation, luminescence; series mostly up to 57 µM
How it was run: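 Luminescent readout of luciferin formed from Luciferin-ME by human CYP1A2; data normalized against complete inhibition by 57 uM furafylline. Enzyme 20nM, substrate 100uM at Km, 100mM KPO4 buffer, 60 min reaction at room temperature.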

Chain of Cytochrome P450 1A2 (Homo sapiens) (P05177 whole entry, looked up): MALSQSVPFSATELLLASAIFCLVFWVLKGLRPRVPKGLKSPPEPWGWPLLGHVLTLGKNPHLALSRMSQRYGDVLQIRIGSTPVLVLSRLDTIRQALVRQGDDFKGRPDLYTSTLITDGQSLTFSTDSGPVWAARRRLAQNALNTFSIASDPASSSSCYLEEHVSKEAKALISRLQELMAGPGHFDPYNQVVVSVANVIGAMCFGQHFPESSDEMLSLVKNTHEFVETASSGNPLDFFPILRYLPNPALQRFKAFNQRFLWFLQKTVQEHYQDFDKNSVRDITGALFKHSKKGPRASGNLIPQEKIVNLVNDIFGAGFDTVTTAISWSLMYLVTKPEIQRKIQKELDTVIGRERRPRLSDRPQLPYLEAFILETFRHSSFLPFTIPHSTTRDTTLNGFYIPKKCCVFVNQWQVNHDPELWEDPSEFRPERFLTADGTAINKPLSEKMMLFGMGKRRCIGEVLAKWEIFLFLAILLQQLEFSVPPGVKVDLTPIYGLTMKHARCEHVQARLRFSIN

Which Potency does the source give for `COc1ccc(CNc2cc(-c3cccc(NS(C)(=O)=O)c3)ncn2)c(OC)c1` here?
Its Potency is 15.8 µM (active).

Which Potency does the source give for `COc1ccc2[nH]cc(CCNc3cc(-c4ccccc4OC)ncn3)c2c1` here?
The Potency was 1.58 µM (active).

Which activity change, negative = inhibition does the source give for `Cc1ncc(COP(=O)(O)O)c(C)c1O` here?
Its activity change, negative = inhibition is -20.3% [at 11.4 µM].

With `Cc1cnc(CNc2ncnc3ccc(-c4ccc(N(C)C)cc4)cc23)cn1` as the molecule, how does the Potency read?
The Potency was 1 µM (active).

Which Potency does the source give for `COc1ccccc1-c1nc(NC2CC2)c2ccccc2n1` here?
Its Potency is 0.316 µM (active).

With `COc1ccc2[nH]cc(CCNc3ncncc3-c3ccccc3C)c2c1` as the molecule, how does the Potency read?
Its Potency is 0.631 µM (active).

For `Cc1ccccc1-c1nc(Nc2ccncc2)c2ccccc2n1`, which Potency is on record?
The Potency was 0.794 µM (active).

System: not listed separately
Experiment: NFAT Signaling Pathway (AID 444);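 note: carbachol stimulus at about its EC50 of 1 µM final; % is set by controls: 0 for no effect and ±100 for the full control effect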
Conditions: Jurkat NFAT-bla M1, carbachol, beta-lactamase ratio, 5 h; at 7.69 µM (top of the series) unless noted
How it was run: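 Jurkat cells with NFAT-driven β-lactamase reporter and co-expressed M1 receptor, stimulated with carbachol (final 1 uM, ~EC50), compound titration, 5 h at 37 °C. CCF4 loaded 1 h at RT; 460/530 nm ratio gave %activity and AC50.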

Which activity change, negative = inhibition does the source give for `COc1ccc2[nH]cc(CCNc3ncncc3-c3cccc(C#N)c3)c2c1` here?
Its activity change, negative = inhibition is -10.2%.

Which activity change, negative = inhibition does the source give for `COc1ccccc1CNc1nc(-c2ccoc2)nc2ccccc12` here?
The activity change, negative = inhibition was -19.8%.

With `COc1ccc(CNc2cc(-c3cccc(NS(C)(=O)=O)c3)ncn2)c(OC)c1` as the molecule, how does the activity change, negative = inhibition read?
The activity change, negative = inhibition was -10.4%.

Which activity change, negative = inhibition does the source give for `COc1ccc2[nH]cc(CCNc3cc(-c4ccccc4OC)ncn3)c2c1` here?
Its activity change, negative = inhibition is -7.55%.

For `Cc1ncc(COP(=O)(O)O)c(C)c1O`, which activity change, negative = inhibition is on record?
The activity change, negative = inhibition was -4.14%.

With `Cc1cnc(CNc2ncnc3ccc(-c4ccc(N(C)C)cc4)cc23)cn1` as the molecule, how does the activity change, negative = inhibition read?
The activity change, negative = inhibition was 5.72%.

With `COCCn1c(=O)c(CCc2ccccc2)nc2cnc(Oc3ccccc3)nc21` as the molecule, how does the activity change, negative = inhibition read?
The activity change, negative = inhibition was 7.7%.

Which activity change, negative = inhibition does the source give for `COc1ccccc1-c1nc(NC2CC2)c2ccccc2n1` here?
The activity change, negative = inhibition was -13.9%.

For `COc1ccc2[nH]cc(CCNc3ncncc3-c3ccccc3C)c2c1`, which activity change, negative = inhibition is on record?
The activity change, negative = inhibition was 7.13%.

Which activity change, negative = inhibition does the source give for `Cc1ccccc1-c1nc(Nc2ccncc2)c2ccccc2n1` here?
Its activity change, negative = inhibition is 6.78%.

System: not listed separately
Experiment: Stat Signaling Pathway (AID 446);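 note: ME-180 cervical cancer cells given 40 pM IL-6 alongside compound; SIE-controlled beta-lactamase reporter measured as 460/530 nm FRET emission ratio; % is set by controls: 0 for no effect and ±100 for the full control effect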
Conditions: ME-180 SIE beta-lactamase reporter, IL-6 stimulated, 5 h; series mostly up to 7.69 µM
How it was run: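 ME-180 SIE-bla cells; overnight plating; cpd + IL-6 40 pM, 5 h, 37 C; LiveBLAzer 2.5 h RT; 460/530 nm emission ratio. Normalized to 300 pM IL-6 and 125 nM JAK inhibitor controls.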

Which outcome does the source give for `COc1ccc2[nH]cc(CCNc3ncncc3-c3cccc(C#N)c3)c2c1` here?
Its outcome is “inactive”.

With `COc1ccccc1CNc1nc(-c2ccoc2)nc2ccccc12` as the molecule, how does the outcome read?
Its outcome is “inactive”.

With `COc1ccc(CNc2cc(-c3cccc(NS(C)(=O)=O)c3)ncn2)c(OC)c1` as the molecule, how does the outcome read?
The outcome was “inactive”.

For `COc1ccc2[nH]cc(CCNc3cc(-c4ccccc4OC)ncn3)c2c1`, which outcome is on record?
Its outcome is “inactive”.

For `Cc1ncc(COP(=O)(O)O)c(C)c1O`, which outcome is on record?
Its outcome is “inactive”.

With `Cc1cnc(CNc2ncnc3ccc(-c4ccc(N(C)C)cc4)cc23)cn1` as the molecule, how does the outcome read?
The outcome was “inactive”.

With `COc1ccc2[nH]cc(CCNc3ncncc3-c3ccc4c(c3)OCO4)c2c1` as the molecule, how does the outcome read?
Its outcome is “inactive”.

For `COCCn1c(=O)c(CCc2ccccc2)nc2cnc(Oc3ccccc3)nc21`, which outcome is on record?
The outcome was “inactive”.

Which outcome does the source give for `COc1ccccc1-c1nc(NC2CC2)c2ccccc2n1` here?
Its outcome is “inactive”.

Which outcome does the source give for `COc1ccc2[nH]cc(CCNc3ncncc3-c3ccccc3C)c2c1` here?
Its outcome is “inactive”.

For `Cc1ccccc1-c1nc(Nc2ccncc2)c2ccccc2n1`, which outcome is on record?
The outcome was “inactive”.

Biological target: Glucocorticoid receptor (Homo sapiens) (UniProt P04150)
Experiment: GR-GFP Redistribution (AID 450;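 active = compounds whose dose series gives a full or clear partial fitted curve of increased nuclear translocation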; note: potency is the fitted concentration of half-maximal effect)
Conditions: U2OS GR-GFP nuclear translocation, laser cytometry, 2 h

Chain of Glucocorticoid receptor (Homo sapiens) (P04150 whole entry, looked up): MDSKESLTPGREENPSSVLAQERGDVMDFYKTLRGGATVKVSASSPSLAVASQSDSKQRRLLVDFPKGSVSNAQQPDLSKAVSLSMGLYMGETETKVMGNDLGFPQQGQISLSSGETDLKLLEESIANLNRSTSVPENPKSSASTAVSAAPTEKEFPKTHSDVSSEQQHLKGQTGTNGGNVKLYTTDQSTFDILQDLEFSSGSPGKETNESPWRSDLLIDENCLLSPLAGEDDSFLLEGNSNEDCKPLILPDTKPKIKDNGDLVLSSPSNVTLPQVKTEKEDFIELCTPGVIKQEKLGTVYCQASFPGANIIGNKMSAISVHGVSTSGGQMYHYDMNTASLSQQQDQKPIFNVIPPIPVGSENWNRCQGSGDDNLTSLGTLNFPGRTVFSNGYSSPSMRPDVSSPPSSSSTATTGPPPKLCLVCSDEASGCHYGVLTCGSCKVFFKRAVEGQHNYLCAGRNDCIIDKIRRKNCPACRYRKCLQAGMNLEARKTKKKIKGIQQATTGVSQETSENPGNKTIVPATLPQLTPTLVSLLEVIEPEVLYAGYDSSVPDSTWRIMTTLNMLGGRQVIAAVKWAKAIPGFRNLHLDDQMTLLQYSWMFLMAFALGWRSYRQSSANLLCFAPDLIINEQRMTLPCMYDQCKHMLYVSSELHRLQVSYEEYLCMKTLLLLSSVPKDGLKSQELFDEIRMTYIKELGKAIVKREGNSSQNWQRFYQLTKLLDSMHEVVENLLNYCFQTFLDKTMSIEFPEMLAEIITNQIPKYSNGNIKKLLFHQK

With `COc1ccc2[nH]cc(CCNc3ncncc3-c3cccc(C#N)c3)c2c1` as the molecule, how does the Potency read?
The Potency was over 46 µM.

For `COc1ccccc1CNc1nc(-c2ccoc2)nc2ccccc12`, which Potency is on record?
Its Potency is over 46 µM.

Which Potency does the source give for `Cc1ncc(COP(=O)(O)O)c(C)c1O` here?
The Potency was over 46 µM.

With `Cc1cnc(CNc2ncnc3ccc(-c4ccc(N(C)C)cc4)cc23)cn1` as the molecule, how does the Potency read?
Its Potency is over 46 µM.

With `COCCn1c(=O)c(CCc2ccccc2)nc2cnc(Oc3ccccc3)nc21` as the molecule, how does the Potency read?
The Potency was over 9.22 µM.

Which Potency does the source give for `COc1ccc2[nH]cc(CCNc3ncncc3-c3ccccc3C)c2c1` here?
Its Potency is over 46 µM.

For `Cc1ccccc1-c1nc(Nc2ccncc2)c2ccccc2n1`, which Potency is on record?
The Potency was over 46 µM.

Biological target: Glucocorticoid receptor (Homo sapiens) (UniProt P04150)
Experiment: GR-EFC Redistribution (AID 451; calls by dose curve; note: potency is the fitted concentration of half-maximal effect)
Conditions: CHO-K1 GR-EFC translocation, beta-gal luminescence, 2 h
How it was run: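 CHO-K1 cells expressing nuclear EA and GR-ED fragments of b-gal; compounds titrated up to 46 uM final, 2 h at 37 C. GR nuclear translocation read as complemented b-gal luminescence after 1 h RT detection.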

With `COc1ccc2[nH]cc(CCNc3ncncc3-c3cccc(C#N)c3)c2c1` as the molecule, how does the Potency read?
The Potency was over 46 µM.

For `COc1ccc(CNc2cc(-c3cccc(NS(C)(=O)=O)c3)ncn2)c(OC)c1`, which Potency is on record?
The Potency was over 46 µM.

With `COc1ccc2[nH]cc(CCNc3cc(-c4ccccc4OC)ncn3)c2c1` as the molecule, how does the Potency read?
The Potency was over 46 µM.

With `Cc1ncc(COP(=O)(O)O)c(C)c1O` as the molecule, how does the Potency read?
The Potency was over 9.22 µM.

With `Cc1cnc(CNc2ncnc3ccc(-c4ccc(N(C)C)cc4)cc23)cn1` as the molecule, how does the Potency read?
Its Potency is over 46 µM.

For `COc1ccc2[nH]cc(CCNc3ncncc3-c3ccc4c(c3)OCO4)c2c1`, which Potency is on record?
Its Potency is over 46 µM.

Which Potency does the source give for `COCCn1c(=O)c(CCc2ccccc2)nc2cnc(Oc3ccccc3)nc21` here?
Its Potency is over 46 µM.

Which Potency does the source give for `COc1ccccc1-c1nc(NC2CC2)c2ccccc2n1` here?
Its Potency is over 46 µM.

For `COc1ccc2[nH]cc(CCNc3ncncc3-c3ccccc3C)c2c1`, which Potency is on record?
Its Potency is over 46 µM.

With `Cc1ccccc1-c1nc(Nc2ccncc2)c2ccccc2n1` as the molecule, how does the Potency read?
Its Potency is over 46 µM.
